# From PubChem BioAssay
# Rab9 promoter act: Rab9 promoter activation. Huh7 Rab9 promoter-luciferase reporter, luminescence, 24 h. Potency, µM (titrated, usually from 9.22 µM), inactives show at the highest dose activation, negative = inhibition, usual class: activators. AID 485297. 320,000 tested, 2.8% active; note: % of control where 0% means no effect; nearly all actives have a fitted effect of over 60% in size
#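 Quantitative HTS format; Huh7 Rab9-luciferase reporter cells (1500/well) receive compound 2 h post-plating, incubate 24 h at 37 °C, then get luciferase reagent for 10 min before luminescence reading.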
# SMN2 splice enh: SMN2 splice variant enhancement. HEK293 SMN2-luciferase splicing reporter, luminescence, 30-36 h. Potency, µM (top dose mostly 46.1 µM), inactives show at the top dose activity change, positive = activation, most hits filed as activators. 210,000 tested, 2.8% active. AID 1458; note: % of control where 0% means no effect; nearly all actives have a fitted effect of over 55% in size
#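 HEK293 cells carry an SMN2 […]–luciferase reporter in which exon 7 inclusion puts luciferase in frame. Cells were plated 10-12 h before compound addition, then incubated 30-36 h at 37C. ONE-Glo luminescence was read; sodium butyrate at 4.5 mM final served as control.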
# p53 reactivation: mutant p53 re-activation in reporter cells | AID 504706 | H1299 p53-A138V BP100-luciferase reporter, luminescence, 24 h | 320,000 tested, 0.063% active | Potency, µM (series often up to 92.2 µM), for the others: at the highest dose activity change, positive = activation, usual class: activators; note: % of control where 0% means no effect; nearly all actives have a fitted effect of over 45% in size
#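 p53-null H1299 cells stably carrying temperature-sensitive p53-A138V and a BP100-luciferase reporter were pinned with compounds (4-point, 1:5 series) and held 24 hrs at 37 deg C. Luminescence was read 10 min after detection reagent.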
# ELG1 genotoxic: inducers of genotoxicity in HEK293T ELG1-luciferase cells | HEK293T ELG1-luciferase reporter, luminescence, 16 h | Potency, µM (doses to about 46 µM), inactives show at the highest dose activity change, positive = activation, hits mostly activators | 330,000 tested, 1.3% active; note: % of control where 0% means no effect; nearly all actives have a fitted effect of over 60% in size
#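 Genotoxic stress is detected as increased luminescence from luciferase-tagged ELG1 in HEK293T cells, measured with ONE-Glo after a 16 hr treatment at 37 °C.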
# FLuc counter: counter-screen for miR-21 project: firefly luciferase inhibitors or activators; Potency, µM (titrated, usually from 57.5 µM), for the others: at the highest dose activity change, negative = inhibition, most hits filed as inhibitors; AID 588342; purified FLuc, Km substrates, luminescence inhibition; 360,000 tested, 6.9% active; P08659;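 note: plate controls were vehicle for no effect and reference inhibitor for full effect; nearly all actives have a fitted effect of over 55% in size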
# Target sequence (P08659 whole entry, looked up): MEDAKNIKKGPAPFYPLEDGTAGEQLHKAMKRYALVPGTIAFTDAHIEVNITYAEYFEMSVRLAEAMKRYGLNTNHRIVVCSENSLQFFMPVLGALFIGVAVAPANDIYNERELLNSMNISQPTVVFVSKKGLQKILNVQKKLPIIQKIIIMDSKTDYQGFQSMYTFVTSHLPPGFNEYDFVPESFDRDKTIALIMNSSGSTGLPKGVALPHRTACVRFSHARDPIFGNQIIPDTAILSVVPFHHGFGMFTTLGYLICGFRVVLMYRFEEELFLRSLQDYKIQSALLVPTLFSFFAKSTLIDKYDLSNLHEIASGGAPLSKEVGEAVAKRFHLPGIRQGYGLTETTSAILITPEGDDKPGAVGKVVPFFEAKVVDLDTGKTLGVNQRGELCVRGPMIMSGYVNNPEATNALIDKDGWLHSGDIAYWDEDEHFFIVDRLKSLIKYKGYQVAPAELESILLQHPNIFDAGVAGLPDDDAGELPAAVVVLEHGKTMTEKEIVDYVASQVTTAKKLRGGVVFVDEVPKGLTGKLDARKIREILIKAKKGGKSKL
#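 Purified P. pyralis luciferase (10nM final) with 10uM D-luciferin and 10uM ATP (Km levels) in 50mM Tris acetate pH 7.5, 10mM Mg acetate, 0.01% Tween-20, 0.05% BSA; qHTS 6-point titration, ~60 µM downward; luminescence read.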
# NPC1 prom act: activates the NPC1 promoter; 320,000 tested, 2.4% active; Potency, µM (highest dose often 9.22 µM), inactives show at the top dose activation, hits mostly activators; Huh7 NPC1 promoter luciferase reporter, 24 h; note: % of control where 0% means no effect; nearly all actives have a fitted effect of over 60% in size
#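 Luciferase expression driven by the NPC1 promoter was measured in stably transfected Huh7 cells after a 24 h compound incubation, using a luciferase reagent and a luminescence read.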
# Numbers without * were called inactive; ? = inconclusive; . = no result given; ! = not active in a repeat; [ ] = remark or other dose. Shown are actives, neighbours in structure and some others; about 7.3% of the full set was active somewhere. Calls come from the whole dose curve; as a rule, active = well fitted curve in the direction sought with a large enough effect; inconclusive = small, poorly fitted or top-dose-only effect, or another doubt; inactive = no such curve, though single readings can be large; an effect the other way counts as inactive or inconclusive. Potency is the fitted concentration of half-maximal effect.
SMILES,Rab9 promoter act,SMN2 splice enh,p53 reactivation,ELG1 genotoxic,FLuc counter,NPC1 prom act
C/C(=N/NC(=O)c1ccc(Cl)s1)c1cccnc1,3%,.,-15%,11%,0%,7%
CC(Cc1ccccc1)NC(=O)c1cc2ccccc2o1 (stereo unspecified),2.5µM*,.,?,?,?,3.2µM*
O=C(Nc1cccn(Cc2c(Cl)cccc2Cl)c1=O)c1c(Cl)cccc1Cl,1%,-33%,-6%,-6%,6%,-2%
NC1(C(=O)NC2(C(=O)O)CCCC2)CCCC1,.,1%[9.22 µM],.,.,.,.
Cc1ccc(C(=O)N/N=C/C2=Cc3ccccc3OC2C)cc1 (stereo unspecified),28%,?,?,1%,3µM*,22%
COc1ccc(-c2cc(-c3ccc(Cl)cc3)n[nH]2)c(O)c1,2.5µM*,.,?,?,6µM*,1.8µM*
C=CCOc1cccc(/C=C/c2nc3ccccc3c(=O)[nH]2)c1,3.5µM*,.,?,9.2µM*,1.5µM*,?
O=C(Nc1ccc2ccccc2c1)c1cc(F)c(F)cc1Cl,?,.,-5%,?,3.4µM*,2µM*
Nc1c(C(=O)NCCc2ccccc2)nnn1CC(=O)Nc1ccc(Cl)cc1,.,.,.,.,0%,.
c1ccc(-n2nnc(-c3cccnc3)n2)cc1,2.8µM*,.,?,?,13µM*,4µM*
C/C(=N\NC(=O)OC(C)(C)C)c1ccccc1Br,?,12%,5%,?,21µM*,?
Cc1cccc(OCC(=O)O/N=C(\N)c2ccc(Cl)cc2)c1,3%,-13%,5%,1%,-18%,-6%
CCOc1ccc(N=Nc2c(=O)[nH]n3c(=O)cc(C)[nH]c23)cc1,2.8µM*,?,2%,?,4.8µM*,?
O=C(Nc1ccc2c(c1)OCCO2)c1cc(F)c(F)cc1Cl,2.5µM*,.,.,?,12µM*,2.2µM*
CCCOc1ccc(C(=O)Nc2ccc3oc(-c4ccc5ccccc5c4)nc3c2)cc1,.,-18%,.,.,6%,.
COc1cc2c(cc1OC)CN(C(=O)c1cc(C3CC3)nn1-c1ccccc1)CC2,0%,.,-13%,-1%,6%,3%
C=CCNC(=O)N1CCc2nc(CCCC)c3c(c2C1)CO[C@@H](C)C3,.,7%[9.22 µM],.,.,.,.
O=C(Cn1cc([N+](=O)[O-])ccc1=O)NCC(=O)Nc1ccc(F)c(F)c1F,.,.,9%,3%,.,.
O=C(O)c1cccc(N2C(=O)/C(=C/c3ccc([N+](=O)[O-])cc3)C=C2c2ccccc2)c1,7%,-15%,9%,-4%,24µM*,0%
CC(=O)NC(=O)c1ccc(-c2ccc(Cl)cc2)o1,19%,.,?,10%,5.4µM*,-2%
Cc1ccc(NC(=O)c2cc(-c3cc(Cl)ccc3O)n[nH]2)cc1C,-4%[1.84 µM],.,-4%,4%,-9%,-5%
COc1ccc(NC(=O)CCn2c(-c3ccc(F)cc3)cc(C(C)=O)c2C)c(OC)c1,.,.,.,.,5%,.
CCOC(=O)C1(CCCc2ccccc2)CCN(C(=O)CN2CCOC2=O)CC1,-9%,.,2%,-1%,-1%,1%
COc1ccc(NC(=O)CNc2cc(C)ccc2C)cc1S(=O)(=O)N1CCOCC1,0%,.,-9%,1%,-2%,-4%
COc1ccc(/C=N/NC(=O)c2nc(-c3ccccc3)cc(-c3ccccc3)n2)cc1,3%,-32%,-11%,1%,2.7µM*,1%
SMILES,Rab9 promoter act,SMN2 splice enh,p53 reactivation,ELG1 genotoxic,FLuc counter,NPC1 prom act
COc1ccc(CS(=O)(=O)/C(Cl)=C(/Cl)C(=O)Nc2ccc(OC)nc2)cc1,-29%,25%,-15%,?,1%,-30%
COc1ccc(N=C2C(=O)Nc3ccccc32)cc1,1%,-4%,12%,8%,-19%,1%
O=C(Nc1nc2ccccc2[nH]1)C1CCN(C(=O)c2ccc(F)cc2)CC1,-1%,.,-5%,-2%,-14%,-4%
COc1ccc(/C=N/Nc2nc(C)nc(N)n2)cc1,23%,.,2%,12%,17µM*,13%
COc1ccc(Br)cc1C(=O)Nc1nc2ccc(F)cc2s1,.,-54%,.,.,?,.
CCOC(=O)C1CCCN(CCC(=O)Nc2cccc(C)c2)C1 (stereo unspecified),3.2µM*,6%,2%,?,15µM*!,3.5µM*
CCc1ccc(-n2nc3cc(C)c(NC(=O)c4ccccc4C)cc3n2)cc1,.,11%,.,.,?,.
O=C(NCCN1CCOCC1)c1cc(-c2ccc(Br)cc2)on1,-6%,-14%,2%,1%,-15%,0%
COC(=O)CNC(=O)[C@@]1(Cc2ccccc2)C=C[C@@H](C)N1C(=O)c1ccccc1,.,13µM*,.,.,.,.
COc1ccc(Cc2nc(-c3ccc(-n4cccc4)cc3)no2)cc1,-4%,-34%,12%,2%,-8%,0%
CCOc1ccc(/C=C2\CCc3ccccc3C2=O)cc1,1.1µM*,.,?,?,0.3µM*,2.8µM*
O=C(Oc1ccc(-c2cnc3ccccc3n2)cc1)c1cc([N+](=O)[O-])ccc1Cl,9%,?,?,?,?,4µM*
O=C(NCCc1cccs1)c1cccs1,2.8µM*,?,?,?,13µM*,2.8µM*
O=C1/C(=C/c2ccc(O)cc2)SC(=S)N1CC1CCCO1 (stereo unspecified),23%,.,21%,1%,?,-5%
COc1ccc(OC)c(/C=C/c2nc3ccccc3[nH]c2=O)c1,6%,.,-1%,8%,-11%,7%
Cc1ccccc1NC(=O)c1ccc(-c2ccc(Cl)cc2Cl)o1,19%,0%,17%,7%,8.5µM*,9%
